An excerpt weighted towards active compounds, which were near 6.6% of everything screened.
KB-V1 cytotox = qHTS assay for MDR1-selective chemotherapeutics: Primary screen using the drug-selected MDR subline cells KB-V1. KB-V1 MDR cells viability, CellTiter-Glo, 72 h. Potency, µM (highest dose often 46.1 µM), actives largely listed as cytotoxic. hit rate 3.4% among 400,000; also: % is scaled to controls: 0 for no effect and ±100 for the full control effect; nearly all actives have a fitted effect of over 60% in size
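In this primary screen, KB-V1 cells overexpressing P-gp are incubated with library compounds (lowest to highest concentration) for 72 h at 37 degrees C before a luminescent ATP viability read.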
RGS4 inhibitor = Inhibitors of Regulator of G Protein Signaling (RGS) 4: qHTS | Regulator of G-protein signaling 4 (Homo sapiens), P49798 | Transcreener GDP fluorescence polarization, RGS4-accelerated GTP hydrolysis | Potency, µM (top dose mostly 114 µM), without a hit: at the highest dose activity change, negative = inhibition, actives largely listed as inhibitors | hit rate 0.039% among 390,000 | AID 504845, 2011; also: % is scaled to controls: 0 for no effect and ±100 for the full control effect; nearly all actives have a fitted effect of over 75% in size
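MLSMR compounds (23 nl, pin-transferred) preincubated 10 min at room temperature with a 500nM (2x) first reagent, then RGS4 at 900nM (2x) plus Transcreener GDP mix added; fluorescence polarization (620/688 nm) read before and after 90 min at 30 °C.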
MCF10A rerep = A quantitative high throughput screen for small molecules that induce DNA re-replication in MCF 10a normal breast cells. Potency, µM (series often up to 46.1 µM), for inactives: at the top dose activity, positive = re-replication, actives largely listed as activators. hit rate 2.9% among 350,000. AID 624296, 2012. MCF 10A DNA re-replication, Hoechst nuclear intensity, 48 h; also: % of control where 0% means no effect; nearly all actives have a fitted effect of over 50% in size
KB-3-1 tox = qHTS assay for MDR1-selective chemotherapeutics: Primary screen using the parental adenocarcinoma cell KB-3-1; KB-3-1 viability, CellTiter-Glo ATP luminescence, 72 h; Potency, µM (titrated, usually from 46.1 µM), usual class: cytotoxic; hit rate 1.4% among 400,000; also: % is scaled to controls: 0 for no effect and ±100 for the full control effect; nearly all actives have a fitted effect of over 60% in size
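Using CellTiter-Glo luminescence, growth of non-resistant KB-3-1 adenocarcinoma cells is assessed 72 h after pin-tool compound addition at 37 °C. Normalized responses across the concentration series yield fitted curves.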
SW480 rereplic = A quantitative high throughput screen for small molecules that induce DNA re-replication in SW480 colon adenocarcinoma cells | SW480 DNA re-replication, Hoechst DNA content imaging, 48 h | Potency, µM (top dose mostly 46.1 µM), inactives show at the highest dose re-replication activation, hits mostly activators | hit rate 1.8% among 340,000 | AID 624297, 2012; also: % of control where 0% means no effect; nearly all actives have a fitted effect of over 55% in size
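Treated cells incubate 48 hr (37 C, 5% CO2), are stained 40 min with Hoechst, and nuclear fluorescence is enumerated; a rise in nuclei with high DNA signal marks re-replication.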
TSG101-PTAP inh = qHTS Assay for Iinhibitors of HIV-1 Budding by Blocking the Interaction of PTAP/TSG101; AID 493005, 2010; Fluorescence polarization, FITC-PTAP peptide / Tsg101 binding; 340,000 tested, under 10 active; Potency, µM (highest dose often 115 µM), for inactives: top-dose activity change, negative = inhibition, usual class: inhibitors; active = well fitted inhibition curve with a large enough effect in the main read-out, with a control signal flat, not every such curve was filed as active; inconclusive = small, poorly fitted or top-dose-only effect, or effect the other way, or a change in a side signal; inactive = no such curve, though single readings can be large or run the other way; also: % of control where 0% means no effect
Target sequence (Q99816 whole entry, looked up): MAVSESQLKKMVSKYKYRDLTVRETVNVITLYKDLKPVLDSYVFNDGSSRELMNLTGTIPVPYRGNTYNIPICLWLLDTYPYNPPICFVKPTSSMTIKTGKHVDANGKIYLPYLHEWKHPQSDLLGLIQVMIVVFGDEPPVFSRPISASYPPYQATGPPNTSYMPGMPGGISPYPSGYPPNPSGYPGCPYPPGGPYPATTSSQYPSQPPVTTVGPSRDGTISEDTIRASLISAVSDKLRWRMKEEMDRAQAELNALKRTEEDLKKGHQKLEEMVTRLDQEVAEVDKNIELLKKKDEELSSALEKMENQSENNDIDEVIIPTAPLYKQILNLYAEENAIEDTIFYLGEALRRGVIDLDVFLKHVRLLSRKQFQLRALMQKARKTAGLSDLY
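Fluorescence anisotropy tracks displacement of a FITC-tagged PTAP peptide (50 nM) from the Tsg101 binding domain (10 uM), following a 20 min room-temperature incubation at pH 7.5.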
An asterisk follows results filed as active; i = inactive; ? = inconclusive; / = no result given; [ ] = dose if it differs, or a comment. Unless noted, calls follow the shape of the dose curve; as a rule, active = well fitted curve in the direction sought with a large enough effect; inconclusive = small, poorly fitted or top-dose-only effect, or another doubt; inactive = no such curve, though single readings can be large; an effect the other way counts as inactive or inconclusive. Potency is read from the fitted curve at half-maximal effect.

SMILES	KB-V1 cytotox	RGS4 inhibitor	MCF10A rerep	KB-3-1 tox	SW480 rereplic	TSG101-PTAP inh
Cn1c(=O)c2c(nc(SCCN3CCOCC3)n2Cc2ccccc2Cl)n(C)c1=O	i	-6.2%	-1.7%	i	-13.7%	-1.2%
Cc1ccc(-n2c(C)cc(/C=C3\SC(=O)NC3=O)c2C)cc1	i	-39.1%	16.7%	i	-6.1%	1.2%
COc1ccc(-c2cc(C(=O)N3CCN(C(c4ccccc4)c4ccccc4)CC3)no2)cc1OC	i	16.0%	10.3µM*	i	-1.4%	-1.1%
O=C(NCc1ccccc1Cl)NCc1ccccc1Cl	i	-7.4%	0.5%	i	-18.1%	0.9%
CCCCC(=NCCc1c(C)[nH]c2ccc(OC)cc12)C1=C(O)CC(c2ccccc2)CC1=O (configuration not stated)	5.8µM*	-7.0%	2.59µM*	3.66µM*	7.31µM*	-2.3%
CCc1ccc(C(=O)/C=C/Nc2ccc(S(=O)(=O)Nc3onc(C)c3C)cc2)cc1	i	-12.6%	25.9µM*	i	13.0%	-3.0%
CCOC(=O)C1=C(C)N(Cc2ccccc2)C(=O)NC1c1ccccc1OS(=O)(=O)c1ccccc1[N+](=O)[O-] (configuration not stated)	7.31µM*	3.4%	13.4%	?	?	-1.2%
C[C@H]1C(c2ccc(F)cc2)=NN(c2ccccc2)[C@@H]1CO	i	-6.0%	10.3µM*	i	5.17µM*	2.4%
Cc1ccc2nc(Cl)c3nnnn3c2c1	?	-33.1%	2.59µM*	?	1.84µM*	-2.4%
CC1c2[nH]c3ccccc3c2CCN1C(=O)Nc1ccccc1 (configuration not stated)	8.2µM*	-35.4%	9.9%	?	?	-5.4%
CCOc1ccc2nc(NC(=O)CSc3nc4c(c(=O)n(C)c(=O)n4C)n3C(C)C)sc2c1	3.66µM*	-6.2%	?	?	4.9%	-1.6%
Cn1c(CN2CCN(c3ccc(Cl)cc3)CC2)nc2ccccc21	18.4µM*	-4.2%	?	i	2.0%	0.9%
COC(=O)c1ccccc1NC(=O)C1=CC(c2ccc(C)cc2)=NS(=O)(=O)N1C	i	-15.2%	/	i	/	/
Cc1ccc(NC(=O)CN(C)C(=O)C(C)N2CCN(Cc3ccccc3C)CC2)cc1 (configuration not stated)	9.2µM*	-3.5%	0.0%	i	0.9%	-3.5%
CCOc1ccc(OCC)c(NC(=O)CN(C)S(=O)(=O)c2ccc3nc(C)sc3c2)c1	?	-13.1%	20.6µM*	i	-1.2%	-0.1%
CCC(C)(C)c1ccc(OCCCC[n+]2ccccc2)c(C(C)(C)CC)c1	?	-21.0%	?	9.2µM*	?	-1.1%
CN(Cc1cccnc1)Cc1cn(C)nc1-c1ccc(Oc2ccccc2)cc1	i	10.0%	-19.3%	i	7.6%[1.84 µM]	-6.7%
COc1cccc(C(=O)N2c3nc(-c4ccco4)nn3C3(CCCCC3)[C@@H]3CCCC[C@@H]32)c1	/	-28.8%	/	/	/	/
Cc1cc(C)nc(N2CCCC(C(=O)Nc3nnc(C(C)(C)C)s3)C2)n1 (configuration not stated)	?	8.3%[56.9 µM]	-1.2%	i	-70.8%	-9.5%
Clc1ccc2nc(-c3ccc(Cl)nc3)[nH]c2c1	?	-5.3%	?	i	13µM*	0.0%
COc1ccc(-c2cc(C(=O)N3CCN(C(c4ccccc4)c4ccccc4)CC3)no2)cc1	20.6µM*	23.9%	?	?	0.7%	0.8%
COc1ccc(CCN2C(=O)CC(NCc3ccc4c(c3)OCO4)C2=O)cc1OC (configuration not stated)	i	32.1%	-3.6%	i	0.2%	-5.8%
COc1ccccc1OCCn1c(CCNC(=O)C2CCCCC2)nc2ccccc21	i	-8.5%	/	i	/	/

Screens: PubChem, National Center for Advancing Translational Sciences (NCATS)
